TGFb inhibitor: inhibitors of TGF-b signaling | HepG2 CAGA-GFP TGF-b/SMAD3 reporter, GFP fluorescence, 18 h; TGF-beta stimulated, 500 pg/mL final | Potency, µM (series often up to 46.1 µM), actives largely listed as inhibitors | hit rate 1.2% among 410,000 | AID 588855; also: nearly all actives have a fitted effect of over 65% in size
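Smad-responsive CAGA-GFP expression was quantified in HEPG2 cells exposed to compounds and 500 pg/mL final TGF-beta for 18 h at 37 degrees C; unstimulated wells defined full inhibition.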
TDP1 cell CPT: DT40-hTDP1 cell growth loss with CPT; chicken DT40 Tdp1-/-;hTDP1 cells + 20 nM CPT, ATP luminescence, 48 h; Potency, µM (doses to about 46.2 µM), usual class: inhibitors; hit rate 12% among 420,000; AID 686979; also: nearly all actives have a fitted effect of over 55% in size
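Cell growth measured by CellTiter-Glo luminescence after a minimum 48 h, 37 C compound exposure with 20 nM CPT in Tdp1-knockout DT40 cells stably expressing hTDP1, seeded 400/well; qHTS titration format.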
DT40 TDP1 no CPT: qHTS for Inhibitors of human tyrosyl-DNA phosphodiesterase 1 (TDP1): qHTS in cells in absence of CPT; DT40 Tdp1-/- hTDP1 cells, no CPT, ATP luminescence, 48 h; Potency, µM (doses to about 46.2 µM), usual class: inhibitors; AID 686978, 2013; hit rate 15% among 420,000; also: nearly all actives have a fitted effect of over 55% in size
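Readout: luminescence from CellTiter-Glo after 30 min in the dark at RT. Cells: DT40 Tdp1-/- with stable hTDP1, 400/well. Exposure: compounds alone, ≥48 hr, 37 °C.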
ASM inhibitor: human S-ASM enzyme inhibition | Potency, µM (series often up to 57.5 µM), usual class: inhibitors | hit rate 0.006% among 340,000 | P17405 | placental ASM, HMU-PC fluorogenic substrate, 60 min
Target sequence (P17405 47-631 limits assumed): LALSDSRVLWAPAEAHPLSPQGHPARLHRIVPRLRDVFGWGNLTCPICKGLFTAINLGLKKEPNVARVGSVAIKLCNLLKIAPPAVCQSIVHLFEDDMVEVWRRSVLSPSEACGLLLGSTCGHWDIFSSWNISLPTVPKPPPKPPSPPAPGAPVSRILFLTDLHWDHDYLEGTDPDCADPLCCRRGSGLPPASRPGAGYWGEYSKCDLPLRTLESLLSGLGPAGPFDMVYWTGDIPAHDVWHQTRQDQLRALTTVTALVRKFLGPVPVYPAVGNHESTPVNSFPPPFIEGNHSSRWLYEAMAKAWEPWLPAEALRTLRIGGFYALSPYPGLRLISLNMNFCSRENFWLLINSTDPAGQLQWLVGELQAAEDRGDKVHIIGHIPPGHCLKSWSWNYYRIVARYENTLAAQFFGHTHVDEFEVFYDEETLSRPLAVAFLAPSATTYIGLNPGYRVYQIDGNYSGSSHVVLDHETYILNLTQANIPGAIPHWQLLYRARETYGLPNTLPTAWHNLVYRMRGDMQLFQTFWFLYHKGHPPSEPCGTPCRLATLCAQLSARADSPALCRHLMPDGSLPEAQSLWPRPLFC
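HMU-PC0 cleavage (9 uM final) by human placental ASM, 60 min at 37 °C following 10 min compound exposure at RT; stopped at pH 10, fluorescence Ex 386/Em 447 nm.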
IL1B secr inh: inhibitors of inflammasome signaling (IL-1 beta secretion). THP-1 LPS/ATP IL-1B secretion, AlphaLISA, 16 h; active compounds read low. AID 743279. hit rate 4.7% among 360,000. activity change, % at 57.5 µM; in the data active = activity change below about -50%; inconclusive = mostly about -30% to -49%
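Secreted IL-1B measured by AlphaLISA bead assay after 16 h compound exposure of THP-1 cells; compounds (final up to 57.5 uM) added 1 h before LPS (250 ng/mL) and ATP (1.25 mM) stimulation; lower signal means less secretion.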
HepG2 viability: HepG2 cytotoxicity, counter-screen for TGF-b inhibitors; hit rate 0.76% among 410,000; Potency, µM (series often up to 46.1 µM), usual class: cytotoxic; AID 588856; HepG2 CAGA-GFP viability, ATP luminescence, 18 h
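CellTiter-Glo luminescence gave cytotoxicity after 18 hours at 37 degrees C. The cells were HepG2 CAGA-GFP in 1% FBS DMEM, stimulated with 500 pg/mL TGF-beta after compound addition. %Activity was normalised to no-cell wells (complete cell-killing) and DMSO (no toxicity), and curves were fitted and classified.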
Hits are given with their value; n = inactive; u = inconclusive; x = no result shown; ! = repeats disagree. Most compounds without a hit are left out; they make up all but 19% or so of the library. Unless noted, calls follow the shape of the dose curve; as a rule, active = well fitted curve in the direction sought with a large enough effect; inconclusive = small, poorly fitted or top-dose-only effect, or another doubt; inactive = no such curve, though single readings can be large; an effect the other way counts as inactive or inconclusive.

SMILES | TGFb inhibitor | TDP1 cell CPT | DT40 TDP1 no CPT | ASM inhibitor | IL1B secr inh | HepG2 viability
CC1(C(=O)Nc2nccs2)CCN1C(=O)CC(c1ccccc1)c1ccccc1 (stereo unspecified) | n | 16µM | 21µM | x | n | n
CCC(C)Sc1ccc([C@H]2N[C@@](C)(C(=O)OC)[C@H]3C(=O)N(CC)C(=O)[C@@H]23)cc1OC (stereo partly specified) | n | u | u | n | n | n
Cc1ccc(/C=C2/NC(=O)N(c3ccccc3)C2=O)o1 | n | 10µM | 16µM | n | n | n
C=Cc1ccc(Cn2c(C(=O)O)c(CNCc3cc(Br)ccc3OC)c3ccc(C)cc32)cc1 | n | n | u | x | x | n
Cc1ccc(-c2cc(C(=O)N3CCN(c4ccc(O)cc4)CC3)c3ccccc3n2)cc1 | u | u | u | n | n | n
CC(C)(C)n1nnnc1C(c1ccccc1)N1CCN(c2ncc(C(F)(F)F)cc2Cl)CC1 (stereo unspecified) | x | u | u | x | n | x
CCN(CC)c1ccc(S(=O)(=O)N2CCOCC2)cc1NC(=O)COC(=O)/C=C/c1ccccc1 | n | 18.4µM | u | n | n | n
Cc1cccc[n+]1C1C(c2ccccc2)C(C#N)=C(C(=C=[N-])C#N)NC1(O)C1CC1 (stereo unspecified) | n | 23.1µM | u | n | n | n
O=C1CC(c2cccc(Cl)c2)CC(O)=C1C=NC1CCCC1 (stereo unspecified) | n | n | n | n | n | n
CCOC(=O)N1CCN(CC(O)COC2CC(C)CC(C)(C)C2)CC1 (stereo unspecified) | n | u | u | n | n | n
CCCC(=O)c1cc(F)c(N2CCN(S(=O)(=O)c3ccccc3)CC2)cc1C | n | 16.4µM | 11.2µM | n | -58.8 | n
NC(=O)CC(NC(=O)Cc1cccc2ccccc12)c1ccc(NCCc2ccccc2F)c([N+](=O)[O-])c1 (stereo unspecified) | u | 21µM | u | n | n | n
COc1cc(OC)c2cc(C(=O)N/N=C/c3ccccc3O)[nH]c2c1 | n | 4.6µM | 4.6µM | n | n | n
CN(Cc1ccco1)c1ncnc2ccc(-c3ccoc3)cc12 | n | 18.4µM | u | n | x | n
Cc1ccc(OCCNC(=O)c2ccccc2O)cc1 | n | u | u | n | n | n
O=C1SC(Nc2ccccc2)C(=O)N1c1ccccc1 (stereo unspecified) | x | n | n | x | x | x
CN(Cc1ccccc1)Cc1c(O)ccc2ccccc12 | u | u | n | n | n | n
O=S(=O)(Cc1ccccc1)N(O)c1ccccc1 | n | 21µM | 23µM | n | -63 | n
Cc1nc(-c2ccccc2)c(Cc2ccccc2O)c(=O)[nH]1 | u | 5.8µM | 5.17µM | n | n | n
O=C(CN(c1cccc(C(F)(F)F)c1)S(=O)(=O)c1ccc(Cl)c([N+](=O)[O-])c1)NCc1ccccc1 | n | n | u | n | n | n
CCN(CC)c1ccc(/C=N/N=C(c2ccccc2)c2ccccc2)c(O)c1 | n | u | 20.6µM | n | n | n
O=C(NCc1ccncc1)c1cc(-c2ccc(Cl)cc2)oc1C(F)(F)F | u | u | 18µM | n | u | n
COc1ccc(CC(=O)NNC(=O)CCc2ccccc2)cc1OC | n | n | n | n | n | n
COC(=O)c1c(NC(=O)c2nc3ccccc3s2)sc2c1CCN(C(C)=O)C2 | n | 7.3µM | 6.5µM | n | u | n
Cc1ccc(S(=O)(=O)/N=C(/Nc2ccccc2C)c2ccccc2)cc1 | n | u | u | n | n | n
SMILES | TGFb inhibitor | TDP1 cell CPT | DT40 TDP1 no CPT | ASM inhibitor | IL1B secr inh | HepG2 viability
CCN(Cc1ccccc1)C1CCN(Cc2ccccc2)CC1 | n | n | n | n | u | n
O=C(Oc1cccc(/C=N/Nc2nc(N3CCOCC3)nc(N3CCOCC3)n2)c1)c1ccco1 | n | u | u | n | n | n
Cc1cccc(NC(=S)NC2CCN(Cc3ccccc3)CC2)c1C | n | u | u | n | n | n
CC1=C2C3OC(=O)C(C)C3CCC2(C)C=C(Br)C1=O (stereo unspecified) | n | n | 21µM | x | n | n
Cc1c(C(=O)NCc2ccc3c(c2)OCO3)sc2nc(-c3ccccc3)cn12 | n | u | 15µM | n | n | n
Cc1cc(C)n2nc(SCC(=O)N(CCC#N)c3ccc(F)cc3)nc2n1 | n | n | n | n | n | n
CC(C)C(=O)Nc1nc2c(ncn2C2CC(O)C(CO)O2)c(=O)[nH]1 (stereo unspecified) | n | n | u | n | n | n
Cc1ccc(CCC(=O)Nc2ccc(Cl)cc2)o1 | n | n | n | n | n | n
COc1ccc(N(C)S(=O)(=O)c2ccc(Cl)c(C(=O)NCCc3ccc(Cl)cc3)c2)cc1 | n | 9.2µM | 12µM | n | -56 | n
CSc1ccc(S(=O)(=O)NCC(=O)OCC(=O)N(C)C2CCCCC2)cc1[N+](=O)[O-] | n | n | n | x | n | n
COC(=O)c1cnn(-c2ccccc2)c1/C=N/NC(=S)Nc1ccccc1 | n | u | 21µM | n | n | n
Cc1ccc(CCNS(=O)(=O)c2ccc3c(c2)NC(=O)C(C)C(=O)N3)cc1 (stereo unspecified) | n | n | 23µM | n | n | n
O=C(Nc1cccc(S(=O)(=O)N2CCCCC2)c1)C1CCN(C(=O)c2ccc(Cl)cc2)CC1 | u | u | u | n | n | n
Brc1ccc2c(c1)OCCOCCOc1cc(Br)ccc1OCCOCCOCCO2 | u | 5.2µM | 2.9µM | n | -56 | n
Cc1nc2ccccc2c(=O)n1/N=C/c1cn(-c2ccccc2)nc1-c1cccs1 | n | u | 21µM | u | n | n
Cc1oc(-c2cccc(Cl)c2)nc1CN1CCC(C(=O)NCc2ccco2)CC1 | n | n | u | n | n | n
Fc1cc(Br)ccc1Nc1c2c(nc3nc(-c4cccs4)nn13)CCCC2 | 10µM | 21µM | 18µM | x | x | n
O=C(c1cccn1-c1nnc(N2CCCCC2)s1)N1CCN(c2ccc(Cl)cc2)CC1 | u | u | 26µM | x | x | n
CCC(CC)C(=O)Nc1cccc(C(=O)Nc2ccc(S(=O)(=O)Nc3ccc(C)cc3)cc2)c1 | u | 20.6µM | u | n | u | n
O=C(/C=C/c1ccccc1)Nc1cccc(C(=O)N2CCCC2)c1 | n | u | n | n | n | n
CC[C@]12c3[nH]c4ccc(OC)cc4c3CCN1C(=O)C(CC(=O)NC/C=C(\C)CCC=C(C)C)C[C@@H]2C(=O)N1CCN(C(=O)C2CC2)CC1 (stereo partly specified) | u | u | u | n | -62 | n
CCC(=O)Nc1ccc(CC)cc1-c1nc2ccccc2n(Cc2ccccc2)c1=O | n | u | u | x | x | n
Cc1cc(-c2ccccc2)c2c(n1)sc1c(O)cc(=O)[nH]c12 | n | n | n | n | n | n
